Test results as given in the supplement of paper PMC6522484.
± gives the standard deviation of the averaged measurements.

Tests used:
DLD1 [1] = experiment: cell viability (CellTiter-Glo) relative to plate median (fraction of plate median); higher = more viable cells; settings: 5 µM; treatment time 24 h; reporter: 7TFP
Procedure, shortened: (§1)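 Each entry is a luminescence signal normalised to the plate median, averaged over independent replicates. The replicate count was two, and the cells were colorectal cancer lines with stable lentiviral TCF/Wnt firefly luciferase reporters exposed to library compounds at a final 5 µM for 24 h. Firefly luciferase and CellTiterGlo were measured on parallel plates.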

HCT116 = experiment: as above; settings: 5 µM; treatment time 24 h; reporter: TCF4/Wnt
Procedure, shortened: as §1

SW480 [2] = experiment: as above; settings: 5 µM; treatment time 24 h; reporter: 7TFP
Procedure, shortened: as §1

DLD1 [3] = experiment: TCF/Wnt firefly luciferase reporter signal relative to plate median (fraction of plate median); higher = higher Wnt reporter signal; settings: 5 µM; treatment time 24 h; reporter: 7TFP
Procedure, shortened: as §1

SW480 [4] = experiment: as above; settings: 5 µM; treatment time 24 h; reporter: 7TFP
Procedure, shortened: as §1

Row | SMILES | cell viability (DLD1 [1]) | cell viability (HCT116) | cell viability (SW480 [2]) | TCF/Wnt firefly luciferase reporter signal (DLD1 [3]) | TCF/Wnt firefly luciferase reporter signal (SW480 [4])
1 | Clc1ccccc1C(c1ccccc1)(c1ccccc1)n1ccnc1 | 1.05 ± 0.089 | 1 ± 0.11 | 0.956 ± 0.0042 | 0.938 ± 0.086 | 1.08 ± 0.014
2 | CC(=O)O[C@H]1CC[C@]2(C)C3=C(CC[C@H]2C1(C)C)[C@]1(C)CC[C@H]([C@H](C)CCC=C(C)C)[C@@]1(C)CC3 | 0.966 ± 0.036 | 0.957 ± 0.055 | 0.953 ± 0.034 | 0.9 ± 0.098 | 0.958 ± 0.1
3 | C=CCNC1=C2C[C@@H](C)C[C@H](OC)[C@H](O)[C@@H](C)/C=C(\C)[C@H](OC(N)=O)[C@@H](OC)/C=C\C=C(/C)C(=O)NC(=CC1=O)C2=O | 1.07 ± 0.014 | 0.623 ± 0.023 | 0.972 ± 0.04 | 0.878 ± 0.15 | 0.731 ± 0.029
4 | COc1cccc(/C=C/C(=O)O)c1C(C)C | 0.981 ± 0.042 | 1.03 ± 0.093 | 1 ± 0.041 | 1.12 ± 0.26 | 1.03 ± 0.17
5 | COc1ccc(C2C(=O)c3ccccc3C2=O)cc1 | 0.997 ± 0.061 | 0.984 ± 0.08 | 1.01 ± 0.045 | 0.933 ± 0.095 | 0.94 ± 0.021
6 | C[C@H]1CC2C3CCC4=CC(=O)C=C[C@]4(C)[C@@]3(F)[C@@H](O)C[C@]2(C)[C@@]1(O)C(=O)COP(=O)(O)O (stereo not given in full) | 0.93 ± 0.063 | 0.942 ± 0.028 | 0.952 ± 0.029 | 1.03 ± 0.09 | 1.06 ± 0.028
7 | CC1(O)CC2C(CC1O)C2(C)C (stereo not given) | 0.946 ± 0.051 | 0.998 ± 0.06 | 0.953 ± 0.011 | 0.91 ± 0.12 | 0.848 ± 0.16
8 | Nc1cc(C(Cl)=C(Cl)Cl)c(S(N)(=O)=O)cc1S(N)(=O)=O | 0.9995 ± 0.00071 | 1.125 ± 0.0071 | 1.03 ± 0.014 | 1.17 ± 0.11 | 1.1 ± 0.078
9 | COc1cc(-c2coc3cc(OC)c(OC)c(OC)c3c2=O)cc(OC)c1OC | 1.04 ± 0.08 | 1.18 ± 0.14 | 1.07 ± 0.064 | 1.05 ± 0.1 | 1.1 ± 0.028
10 | Cn1c(=O)c2nc[nH]c2n(C)c1=O | 0.996 ± 0.13 | 1.04 ± 0.021 | 1.07 ± 0.035 | 1.19 ± 0.014 | 0.986 ± 0.077
11 | Nc1ccc(S(=O)(=O)Nc2ccc(Cl)nn2)cc1 | 1.06 ± 0.096 | 1.03 ± 0.035 | 1.08 ± 0.05 | 0.954 ± 0.028 | 1.09 ± 0.042
12 | Cc1ccc2c(c1)CC[C@H]1CC(=O)CC[C@]21C | 1.03 ± 0.035 | 1.05 ± 0.097 | 0.9365 ± 0.0021 | 0.941 ± 0.13 | 0.957 ± 0.0028
13 | C[C@@H]1CC[C@@]23CCC4(C)[C@@](C=CC5[C@@]6(C)CCC(=O)C(C)(C)C6CC[C@]54C)(OC2=O)C3[C@H]1C (stereo not given in full) | 0.982 ± 0.04 | 0.991 ± 0.15 | 0.956 ± 0.018 | 0.836 ± 0.09 | 0.921 ± 0.017
14 | C=C1CC[C@H](O)C/C1=C/C=C1\CCC[C@]2(C)[C@@H]([C@H](C)/C=C/[C@H](C)C(C)C)CC[C@@H]12 | 0.982 ± 0.054 | 0.995 ± 0.11 | 0.954 ± 0.016 | 1.07 ± 0.16 | 1.09 ± 0.014
15 | NC(=O)c1ccc([N+](=O)[O-])cc1Cl | 1.02 ± 0.047 | 1.1 ± 0.057 | 1 ± 0.014 | 0.894 ± 0.19 | 0.967 ± 0.075
16 | CC(=O)Oc1ccccc1C(=O)O | 1.01 ± 0.035 | 1.02 ± 0.031 | 1.025 ± 0.0071 | 1.05 ± 0.014 | 0.97 ± 0.14
17 | C[C@]12CCC(=O)C=C1CC[C@@H]1[C@@H]2[C@@H](O)C[C@@]2(C)[C@H]1CC[C@]2(O)C(=O)CO | 1.06 ± 0.071 | 1.05 ± 0.057 | 1.04 ± 0.028 | 0.951 ± 0.11 | 0.935 ± 0.04
18 | O=c1ccc2ccccc2o1 | 0.985 ± 0.11 | 1.01 ± 0.029 | 0.976 ± 0.014 | 1.09 ± 0.014 | 0.984 ± 0.018
19 | CC(=O)O[C@H]1CC[C@]2(C)[C@H]3CC=C4[C@@H]5CC(C)(C)CC[C@]5(C(=O)O)CC[C@@]4(C)[C@]3(C)CC[C@H]2C1(C)C | 1.06 ± 0.05 | 1.11 ± 0.11 | 1.02 ± 0.033 | 1.03 | 1.03 ± 0.021
20 | C/C=C(\CO)C(=O)O[C@H]1[C@H](O)[C@@H](C(=O)OC)O[C@@H]2C[C@H]3O[C@@H](n4cnc5c(N)ncnc54)[C@H](OC)[C@H]3O[C@]21O [Herbicidin A] | 1.06 ± 0.014 | 0.843 ± 0.045 | 0.982 ± 0.054 | 0.933 ± 0.095 | 0.898 ± 0.064
21 | Nc1ccc(C(=O)O)c(O)c1 | 1.01 ± 0.021 | 1.06 ± 0.11 | 0.989 ± 0.013 | 1.04 ± 0.057 | 1.06 ± 0.1
22 | O=C(/C=C/c1ccc(O)c(O)c1)OCCc1ccccc1 | 0.892 ± 0.031 | 0.94 ± 0.039 | 0.963 ± 0.023 | 0.948 ± 0.059 | 0.9925 ± 0.0078
23 | Nc1ncnc2c1ncn2[C@@H]1O[C@H](CO)[C@@H](O)[C@H]1O | 1.06 ± 0.014 | 1.06 ± 0.09 | 1.04 ± 0.035 | 1.07 ± 0.17 | 1.15 ± 0.028
24 | O=C(/C=C/c1ccc(O)c(O)c1)O[C@@H]1C[C@](O)(C(=O)O)C[C@@H](O)[C@H]1O | 0.9805 ± 0.0064 | 0.95 ± 0.071 | 0.9255 ± 0.0092 | 0.931 ± 0.096 | 0.9705 ± 0.0064
25 | CCn1cc(C(=O)O)c(=O)c2cc(F)c(N3CCNCC3)nc21 | 1.05 ± 0.064 | 0.98 ± 0.071 | 1.05 ± 0.083 | 1.065 ± 0.0071 | 1.04 ± 0.028
26 | COc1cc([C@@H]2c3cc4c(cc3[C@@H](O[C@@H]3O[C@@H]5CO[C@@H](C)O[C@H]5[C@H](O)[C@H]3O)[C@H]3COC(=O)[C@H]23)OCO4)cc(OC)c1O | 1.03 ± 0.028 | 0.895 ± 0.12 | 1.03 ± 0.042 | 0.815 ± 0.14 | 0.879 ± 0.12
27 | Cc1cc(=O)oc2cc(O)c(O)cc12 | 0.951 ± 0.035 | 0.886 ± 0.071 | 0.98 ± 0.057 | 0.711 ± 0.25 | 1.085 ± 0.0071
28 | NS(=O)(=O)c1cc2c(cc1C(F)(F)F)NCNS2(=O)=O | 1.02 ± 0.17 | 1.09 ± 0.021 | 1.04 ± 0.057 | 1.12 ± 0.064 | 1.15 ± 0.092
29 | Cc1ccc(=O)n(-c2ccccc2)c1 | 0.911 ± 0.041 | 0.866 ± 0.096 | 0.945 ± 0.014 | 0.952 ± 0.17 | 1.08 ± 0.14
